The panel holds about 83,000 compounds, 20% with a hit somewhere; the sample as a whole holds those more often.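 Testing used 96-well plates and a 48-hour single-concentration exposure. Example: -40 means 40% of the starting cells died.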 The source made the active and inactive calls. How the source made its calls: active means growth percent below 10; inactive means the rest.

The first test relates to HCC-2998 colon. Description: NCI-60 one-dose screen, 48 h (100 = growth as untreated, 0 = no growth, -100 = all killed). The note with it: 10 µM unless noted.
Take `COc1ccccc1S(=O)Nc1ccccc1` (centres undefined): the growth was 107% (inactive).

In the case of `O=C(C[n+]1ccn(CC(OCc2ccc(Cl)cc2Cl)c2ccc(Cl)cc2Cl)c1)c1ccc(F)cc1` (centres undefined), the growth was -94.6% (active).

Consider `C=C(C)[C@@H]1CC[C@]2(C(=O)NCCNCCNCCN)CC[C@]3(C)[C@H](CC[C@@H]4[C@@]5(C)CC[C@H](O)C(C)(C)[C@@H]5CC[C@]43C)[C@@H]12`, for which the growth is -90.4% [100 µM] (active).

Turning to `CCOC(=O)c1c[nH]c2cc(OCC3CC3)c(OCC3CC3)cc2c1=O`, the growth was 107% (inactive).

Turning to `O=[N+]([O-])c1cc([N+](=O)[O-])c(NN=C(c2ccc(O)cc2)c2ccc(O)cc2)cc1Cl`, the growth was -93.5% (active).

Take `Cc1ccc(Cn2c(O)c(N=NC(=O)c3ccc(S(N)(=O)=O)cc3)c3ccccc32)cc1`: the growth is 114% (inactive).

With `CCN(CC)CCCCCCNc1cccc2cc(Br)cnc12`, the growth is 88.3% (inactive).

Turning to `CCN(CCNc1ccc(C)c2sc3cc(Cl)ccc3c(=O)c12)CC(C)O` (centres undefined), the growth was 5.33% (active).

As to `COc1cc2c(c(OC)c1OC)-c1cc(I)c(O)cc1[C@@H](NC(C)=O)CC2`, the growth was 20.8% (inactive).

With `CCNC(=O)N1CCc2c(Cl)c3c(c(OC)c2[C@@H]1[C@H]1OCc2c1ccc(OC)c2OC)OCCO3`, the growth is 61.1% (inactive).

Take `O=C(Nc1ccccc1)Nc1ccc(C(=O)/C=C/c2ccc(N3CCCC3)cc2)cc1`: the growth was 81.4% (inactive).

Turning to `CC(C)(C)c1cc(C(=O)Nc2ccccc2C(=O)NCCN)cc(C(C)(C)C)c1`, the growth is -59.1% (active).

`O=S(=O)(/N=c1/n(-c2ccccc2)nc2n1CCN2C1=NCCN1)c1ccc(-c2ccccc2)cc1`: the growth is 101% (inactive).

On to `Brc1ccc(-c2nnc3c4[nH]ccc4ncn23)cc1`, for which the growth was 96.6% (inactive).

In the case of `Cc1ccc(NCCN2CCCCC2)c2c(=O)c3ccccc3sc12`, the growth is 33.3% (inactive).

Regarding `CCCCCCSc1ncnc2nc[nH]c12`, the growth is 93.5% (inactive).

Consider `COc1ccc(CC(C#N)c2ccc(Cl)cc2)cc1` (centres undefined), for which the growth is 61.6% (inactive).

Take `CC(C)[C@H]1CCC2=C3CC[C@]45OC(=O)[C@@]6(CCC(C)(C)C[C@H]64)CC[C@@]5(C)[C@]3(C)CC[C@@]21C`: the growth is 97.9% [100 µM] (inactive).

Consider `O=C(N=c1n(-c2ccccc2)nc2n1CCN2C1=NCCN1)c1ccc(Cl)cc1`, for which the growth is 73% (inactive).

With `CNc1cc(C(=O)O)nc(NC)n1`, the growth was 94.7% (inactive).

As for `O=C(O)CSCc1nnc2n(Cc3ccccc3)c(=O)c3c4c(sc3n12)CCCC4`, the growth was 98.1% (inactive).

For `CCCCCCCCCCCCNC(=S)N/N=C/c1ccccc1O`, the growth was 78.2% (inactive).

As for `COc1ncc(-c2ccc3nccc(C#CCCCCC(=O)NO)c3c2)cc1NS(=O)(=O)c1ccc(F)cc1F`, the growth is 7.27% (active).

On to `O=C(NCc1ccccc1)C(Cl)Cl`, for which the growth is 107% (inactive).

On to `C=C(C)[C@@H]1CC[C@]2(COCCCN)CC[C@]3(C)[C@H](CC[C@@H]4[C@@](C)(CCCNCCCN)[C@H](C(=C)C)CC[C@]43C)[C@@H]12`, for which the growth was -55% [100 µM] (active).

Regarding `C=C(C)[C@@H]1CC[C@]2(C(=O)N3CCN(C)CC3)CC[C@]3(C)[C@H](CC[C@@H]4[C@@]5(C)C/C(=C/c6ccncc6)[C@H](O)C(C)(C)[C@@H]5CC[C@]43C)[C@@H]12`, the growth is -80.7% [100 µM] (active).

As for `COc1cc2c(c(OC)c1OC)-c1ccc(NNC(N)=S)c(=O)cc1[C@@H](NC(C)=O)CC2`, the growth is 11.4% (inactive).

Regarding `O=C(Oc1ccc(Cl)cc1[N+](=O)[O-])Oc1ccc(Cl)cc1[N+](=O)[O-]`, the growth was 108% (inactive).

In the case of `COCc1nc2ccccc2[nH]1`, the growth was 106% (inactive).

As to `CCOC(=O)n1cc(C2=C(c3ccc(OC)c(OC)c3)COC2=O)c2ccccc21`, the growth is 19.2% (inactive).

As to `CC(=O)Nc1ccc2nc3ccc(NC(C)=O)cc3[n+](-c3ccccc3)c2c1`, the growth was 108% (inactive).

For the compound `C=C(C)[C@@H]1CC[C@]2(C(N)=O)CC[C@]3(C)[C@H](CC[C@@H]4[C@@]5(C)C/C(=C/c6cccnc6)[C@H](O)C(C)(C)[C@@H]5CC[C@]43C)[C@@H]12`, the growth is 19.5% [100 µM] (inactive).

Consider `CC(C)(C)OC(=O)N1C=C/C(=C\Cn2cc(-c3ccccc3)nn2)CC1`, for which the growth was 88.4% (inactive).

Turning to `COc1ccc2c(c1)c(-c1noc(C(=O)c3cn(C)c4ncc(Br)cc34)n1)cn2C`, the growth was 92.9% (inactive).

As to `COc1cccc(-c2[nH]c(=S)ncc2C(=O)c2ccccc2)c1`, the growth is 102% (inactive).

With `COc1cc(C)cc2oc3oc(=N)c(C(=O)c4ccccc4)cc3c(=O)c12`, the growth was 108% (inactive).

As to `COc1cc(/C=C/C(=O)/C=C/c2ccc(-n3ccnc3C)cc2)ccc1O`, the growth is -47.3% (active).

The test system of a further test is KM12 colon. The description is as above. The note with it: 10 µM unless noted.
As to `COc1ccccc1S(=O)Nc1ccccc1` (centres undefined), the growth is 106% (inactive).

As to `O=C(C[n+]1ccn(CC(OCc2ccc(Cl)cc2Cl)c2ccc(Cl)cc2Cl)c1)c1ccc(F)cc1` (centres undefined), the growth is -89.1% (active).

For the compound `C=C(C)[C@@H]1CC[C@]2(C(=O)NCCNCCNCCN)CC[C@]3(C)[C@H](CC[C@@H]4[C@@]5(C)CC[C@H](O)C(C)(C)[C@@H]5CC[C@]43C)[C@@H]12`, the growth was -52.2% [100 µM] (active).

`CCOC(=O)c1c[nH]c2cc(OCC3CC3)c(OCC3CC3)cc2c1=O`: the growth was 95.7% (inactive).

`O=[N+]([O-])c1cc([N+](=O)[O-])c(NN=C(c2ccc(O)cc2)c2ccc(O)cc2)cc1Cl`: the growth is -77.7% (active).

Regarding `Cc1ccc(Cn2c(O)c(N=NC(=O)c3ccc(S(N)(=O)=O)cc3)c3ccccc32)cc1`, the growth is 106% (inactive).

Take `CCN(CC)CCCCCCNc1cccc2cc(Br)cnc12`: the growth was 65.7% (inactive).

For the compound `CCN(CCNc1ccc(C)c2sc3cc(Cl)ccc3c(=O)c12)CC(C)O` (centres undefined), the growth is 39.2% (inactive).

For the compound `COc1cc2c(c(OC)c1OC)-c1cc(I)c(O)cc1[C@@H](NC(C)=O)CC2`, the growth was 15.1% (inactive).

Regarding `CCNC(=O)N1CCc2c(Cl)c3c(c(OC)c2[C@@H]1[C@H]1OCc2c1ccc(OC)c2OC)OCCO3`, the growth was 18.7% (inactive).

For `O=C(Nc1ccccc1)Nc1ccc(C(=O)/C=C/c2ccc(N3CCCC3)cc2)cc1`, the growth is 52.5% (inactive).

`CC(C)(C)c1cc(C(=O)Nc2ccccc2C(=O)NCCN)cc(C(C)(C)C)c1`: the growth was -62.2% (active).

For `O=S(=O)(/N=c1/n(-c2ccccc2)nc2n1CCN2C1=NCCN1)c1ccc(-c2ccccc2)cc1`, the growth was 103% (inactive).

Turning to `Brc1ccc(-c2nnc3c4[nH]ccc4ncn23)cc1`, the growth is 73.4% (inactive).

Consider `Cc1ccc(NCCN2CCCCC2)c2c(=O)c3ccccc3sc12`, for which the growth was 32.6% (inactive).

With `CCCCCCSc1ncnc2nc[nH]c12`, the growth was 86% (inactive).

`COc1ccc(CC(C#N)c2ccc(Cl)cc2)cc1` (centres undefined): the growth is 32.6% (inactive).

For the compound `CC(C)[C@H]1CCC2=C3CC[C@]45OC(=O)[C@@]6(CCC(C)(C)C[C@H]64)CC[C@@]5(C)[C@]3(C)CC[C@@]21C`, the growth is 76% [100 µM] (inactive).

As to `O=C(N=c1n(-c2ccccc2)nc2n1CCN2C1=NCCN1)c1ccc(Cl)cc1`, the growth is 99.3% (inactive).

Regarding `CNc1cc(C(=O)O)nc(NC)n1`, the growth was 102% (inactive).

Take `O=C(O)CSCc1nnc2n(Cc3ccccc3)c(=O)c3c4c(sc3n12)CCCC4`: the growth was 109% (inactive).

`CCCCCCCCCCCCNC(=S)N/N=C/c1ccccc1O`: the growth was 68.8% (inactive).

For the compound `COc1ncc(-c2ccc3nccc(C#CCCCCC(=O)NO)c3c2)cc1NS(=O)(=O)c1ccc(F)cc1F`, the growth was 9.84% (active).

On to `O=C(NCc1ccccc1)C(Cl)Cl`, for which the growth is 101% (inactive).

As to `C=C(C)[C@@H]1CC[C@]2(COCCCN)CC[C@]3(C)[C@H](CC[C@@H]4[C@@](C)(CCCNCCCN)[C@H](C(=C)C)CC[C@]43C)[C@@H]12`, the growth was -62.5% [100 µM] (active).

For the compound `C=C(C)[C@@H]1CC[C@]2(C(=O)N3CCN(C)CC3)CC[C@]3(C)[C@H](CC[C@@H]4[C@@]5(C)C/C(=C/c6ccncc6)[C@H](O)C(C)(C)[C@@H]5CC[C@]43C)[C@@H]12`, the growth was -80.4% [100 µM] (active).

With `COc1cc2c(c(OC)c1OC)-c1ccc(NNC(N)=S)c(=O)cc1[C@@H](NC(C)=O)CC2`, the growth was -35.6% (active).

With `O=C(Oc1ccc(Cl)cc1[N+](=O)[O-])Oc1ccc(Cl)cc1[N+](=O)[O-]`, the growth was 106% (inactive).

Take `COCc1nc2ccccc2[nH]1`: the growth is 106% (inactive).

Consider `CCOC(=O)n1cc(C2=C(c3ccc(OC)c(OC)c3)COC2=O)c2ccccc21`, for which the growth was 2.26% (active).

`CC(=O)Nc1ccc2nc3ccc(NC(C)=O)cc3[n+](-c3ccccc3)c2c1`: the growth is 116% (inactive).

`C=C(C)[C@@H]1CC[C@]2(C(N)=O)CC[C@]3(C)[C@H](CC[C@@H]4[C@@]5(C)C/C(=C/c6cccnc6)[C@H](O)C(C)(C)[C@@H]5CC[C@]43C)[C@@H]12`: the growth was 14.2% [100 µM] (inactive).

With `CC(C)(C)OC(=O)N1C=C/C(=C\Cn2cc(-c3ccccc3)nn2)CC1`, the growth is 88.9% (inactive).

For the compound `COc1ccc2c(c1)c(-c1noc(C(=O)c3cn(C)c4ncc(Br)cc34)n1)cn2C`, the growth was 66.7% (inactive).

On to `COc1cccc(-c2[nH]c(=S)ncc2C(=O)c2ccccc2)c1`, for which the growth was 51.5% (inactive).

Turning to `COc1cc(C)cc2oc3oc(=N)c(C(=O)c4ccccc4)cc3c(=O)c12`, the growth is 104% (inactive).

As for `COc1cc(/C=C/C(=O)/C=C/c2ccc(-n3ccnc3C)cc2)ccc1O`, the growth was -49.7% (active).
